These results are taken from PubChem BioAssay (EPA / NIEHS).

Where “and” joins values, the source holds several entries; their conditions need not be identical. Identical values can stand only once. Records with an inconclusive call do not appear. Some structures have more than one record in an assay (separate samples or runs), and their calls can disagree. Calls of active or inactive are those of the source. Rule for the calls: active = hit-call score of the fitted dose curve at least 0.9, where 1 is the maximum; inconclusive = response in the unintended direction; inactive = score below 0.9.

Experiment [1] can be described thus: TOX21_p53_BLA_p2_viability: Viability Assessment in the Tox21 HCT-116 p53 Agonism Beta-lactamase Assay, Phase 2 (AID 2283591).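 Note: compound exposure lasted 16 h at 37 °C; actives lower the ATP signal meaning cytotoxicity.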 In outline: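 Cytotoxicity readout: CellTiter-Glo ATP luminescence, 30 min at room temperature, after the beta-lactamase read. Cells were HCT116 exposed 16 h at 37C to compounds pin-transferred at 217-fold dilution from DMSO stocks.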

The target in experiment [2] is Cellular tumor antigen p53 (Homo sapiens) (UniProt P04637). The experiment can be described thus: TOX21_p53_BLA_p2_ratio: Tox21 HCT-116 p53 Agonism Beta-lactamase Assay, Ratio, Phase 2 (AID 2283592). In outline: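 Read-out is the blue/green (460/530 nm, 405 nm excitation) ratio after 2 h CCF4-AM loading, fitted as gain versus DMSO. Compounds, pinned at 217-fold dilution from DMSO stocks, stayed 16 h on HCT-116 beta-lactamase reporter cells seeded 5 h earlier.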

Experiment [3] in a line: TOX21_p53_BLA_p3_viability: Viability Assessment in the Tox21 HCT-116 p53 Agonism Beta-lactamase Assay, Phase 3 (AID 2283593).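 Note: cells exposed to compound for 16 h before reading.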 A digest of the protocol: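 Cellular ATP was quantified by CellTiter-Glo luminescence, read after 30 min at room temperature. Beforehand, HCT116 cells (4000/well) received compound 5 h post-seeding, 217-fold diluted from DMSO, then incubated 16 h at 37C.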

For experiment [4], the target named is Cellular tumor antigen p53 (Homo sapiens) (UniProt P04637). The experiment can be described thus: TOX21_p53_BLA_p3_ratio: Tox21 HCT-116 p53 Agonism Beta-lactamase Assay, Ratio, Phase 3 (AID 2283596). In outline:
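Cells were seeded at 4000/well, rested 5 h at 37C, then dosed with DMSO compound solutions (217-fold dilution) for 16 h. CCF4-AM substrate was loaded for 2 h at room temperature, and the 460/530 nm emission ratio was fitted for gain of signal versus DMSO.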

Experiment [5] is described as follows: TOX21_p53_BLA_p4_viability: Viability Assessment in the Tox21 HCT-116 p53 Agonism Beta-lactamase Assay, Phase 4 (AID 2283597).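 Note: hits lower the luminescence signal meaning cytotoxicity.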 In outline: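 Cytotoxicity as reduced cellular ATP (CellTiter-Glo luminescence, 30 min room temperature), measured in the same wells following the CCF4 FRET p53 reading. Human HCT-116 cells received compounds in DMSO (217-fold dilution) for 16 h.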

Experiment [6] addresses Cellular tumor antigen p53 (Homo sapiens) (UniProt P04637). The experiment in a line: TOX21_p53_BLA_p5_ratio: Tox21 HCT-116 p53 Agonism Beta-lactamase Assay, Ratio, Phase 5 (AID 2283599). A digest of the protocol:
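Beta-lactamase reporter ratio (blue 460 nm over green 530 nm, 405 nm excitation) after 2 h CCF4-AM loading, in HCT-116 cells exposed 16 h at 37 C to compounds pinned at 217-fold dilution. Increases relative to DMSO baseline scored.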

Experiment [7] can be described thus: TOX21_p53_BLA_p5_viability: Viability Assessment in the Tox21 HCT-116 p53 Agonism Beta-lactamase Assay, Phase 5 (AID 2283600). A digest of the protocol:
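Viability came from CellTiter-Glo ATP luminescence, read after 30 min at room temperature. Before this, HCT-116 p53-bla cells (4000/well) had 16 hours of compound exposure at 37C, with DMSO stocks diluted 217-fold on transfer.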

In experiment [8] the target is Cellular tumor antigen p53 (Homo sapiens) (UniProt P04637). The experiment can be described thus: TOX21_p53_BLA_p4_ratio: Tox21 HCT-116 p53 Agonism Beta-lactamase Assay, Ratio, Phase 4 (AID 2283601). In outline: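 Signal is the blue/green (460nm/530nm) ratio of cleaved versus uncleaved CCF4-AM substrate, read after 2 h substrate loading. Cells were HCT116 carrying the p53-responsive beta-lactamase reporter, dosed 16 h at 37C, 5% CO2; CellTiter-Glo measured in parallel.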

Experiment [9] is described as follows: Tanguay_ZF_120hpf_MORT_legacy: (Legacy) Oregon State University Tanguay Lab 120 Hour Post-fertilization zebrafish Assay for Mortality (AID 2283633).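 For AC50: fitted as increase in binary mortality versus DMSO negative control.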 A digest of the protocol:
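Static waterborne exposure from 6 to 120 hpf at 28C of single dechorionated wild-type (5D) embryos per well, 0.64% DMSO final. Death recorded present/absent by brightfield at 24 and 120 hpf.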

The nature of experiment [10]: Tanguay_ZF_120hpf_AXIS_legacy: (Legacy) Oregon State University Tanguay Lab 120 Hour Post-fertilization zebrafish Assay for Body Axis Malformation (AID 2283635).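 For AC50: potency for an increased fraction of larvae scored with body axis malformation.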 A digest of the protocol: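 Binary scoring of axis defects at 120 hpf under brightfield, fitted positive versus DMSO. Tropical 5D embryos, chorion removed by pronase at 4 hpf, were singly exposed in sealed, dark plates at 28C from 6 hpf; DMSO 0.64% final.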

A short description of experiment [11]: Tanguay_ZF_120hpf_EYE_legacy: (Legacy) Oregon State University Tanguay Lab 120 Hour Post-fertilization zebrafish Assay for Eye Malformation (AID 2283636).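 Note: binary presence or absence of eye malformation scored by brightfield in 120 hpf larvae.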 In outline: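 Binary brightfield scoring of eye defects at 120 hpf after static exposure from 6 hpf of single pronase-dechorionated wild-type embryos (28C, 0.64% DMSO). Non-mortality endpoints omitted where embryos died; fit vs DMSO.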

Experiment [12] is described as follows: Tanguay_ZF_120hpf_JAW_legacy: (Legacy) Oregon State University Tanguay Lab 120 Hour Post-fertilization zebrafish Assay for Jaw Malformation (AID 2283638). In outline:
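Binary jaw-malformation call at 120 hpf by brightfield microscopy. Embryos (Tropical 5D strain, chorion removed at 4 hpf) were dosed statically at 6 hpf, one per well, at 28C with 0.64% DMSO. Embryos that died were not scored.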

The nature of experiment [13]: Tanguay_ZF_120hpf_OTIC_legacy: (Legacy) Oregon State University Tanguay Lab 120 Hour Post-fertilization zebrafish Assay for Otic Vesicle Malformation (AID 2283639). A digest of the protocol:
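Binary scoring of otic vesicle defects at 120 hpf in zebrafish (Tropical 5D) held under static exposure at 28C, sealed and shaded, with final DMSO 0.64%. Embryos dying by 24 or 120 hpf excluded; fitted positively against DMSO.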

Experiment [14] is described as follows: Tanguay_ZF_120hpf_PE_legacy: (Legacy) Oregon State University Tanguay Lab 120 Hour Post-fertilization zebrafish Assay for Pericardial Edema (AID 2283640). In outline:
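Scoring was binary, by brightfield microscopy at 120 hpf, and skipped where mortality occurred. Wild-type embryos were kept under sealed, foil-covered static exposure at 28C in 0.64% (vol/vol) DMSO.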

A short description of experiment [15]: Tanguay_ZF_120hpf_PFIN_legacy: (Legacy) Oregon State University Tanguay Lab 120 Hour Post-fertilization zebrafish Assay for Pectoral Fin Malformation (AID 2283648).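 Note: each larva judged yes or no for fin defect by brightfield with dead larvae skipped.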 A digest of the protocol:
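Pectoral fin malformation was recorded as a binary endpoint at 120 hpf in wild-type Tropical 5D larvae, which had been dechorionated and exposed statically from 6 hpf at 28C in 0.64% DMSO. Dead embryos were excluded.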

Experiment [16] is described as follows: Tanguay_ZF_120hpf_CFIN_legacy: (Legacy) Oregon State University Tanguay Lab 120 Hour Post-fertilization zebrafish Assay for Caudal Fin Malformation (AID 2283649). A digest of the protocol: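 Binary brightfield scoring of caudal fin defects at 120 hpf after static, light-shielded exposure at 28C from 6 hpf. Tropical 5D embryos, chorion removed with pronase at 4 hpf, final DMSO 0.64%.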

Experiment [17] in a line: Tanguay_ZF_120hpf_YSE_legacy: (Legacy) Oregon State University Tanguay Lab 120 Hour Post-fertilization zebrafish Assay for Yolk Sac Edema (AID 2283634). In outline: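 Presence or absence of yolk sac edema was recorded at 120 hpf in surviving larvae. These were wild-type Tropical 5D embryos, chorion removed at 4 hpf, held in static exposure at 28C from 6 hpf with 0.64% DMSO vehicle.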

Experiment [18] is described as follows: Tanguay_ZF_120hpf_BRAI_legacy: (Legacy) Oregon State University Tanguay Lab 120 Hour Post-fertilization zebrafish Assay for Brain Malformation (AID 2283641). A digest of the protocol:
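Binary brightfield scoring of brain malformation at 120 hpf in Tropical 5D larvae held under static exposure at 28C (0.64% v/v DMSO), non-mortality endpoints skipped if dead. Positive control: 5uM trimethyltin chloride; fit versus DMSO.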

Experiment [19] can be described thus: Tanguay_ZF_120hpf_SOMI_legacy: (Legacy) Oregon State University Tanguay Lab 120 Hour Post-fertilization zebrafish Assay for Somite Malformation (AID 2283647). In outline:
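Binary somite-defect scoring at 120 hpf, omitted for embryos that died, in wild-type (Tropical 5D) zebrafish with chorion removed by pronase at 4 hpf; static exposure began 6 hpf, single embryos per well, 28C, 0.64% DMSO; fitted positive versus DMSO.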

Experiment [20] is described as follows: Tanguay_ZF_120hpf_SNOU_legacy: (Legacy) Oregon State University Tanguay Lab 120 Hour Post-fertilization zebrafish Assay for Snout Malformation (AID 2283637). A digest of the protocol:
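Binary snout-malformation call at 120 hpf in wild-type 5D embryos, chorion removed by pronase, under static exposure from 6 hpf at 28C (0.64% DMSO). Embryos dying by 24 or 120 hpf excluded.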

Chain of Cellular tumor antigen p53 (Homo sapiens) (P04637 whole entry, looked up): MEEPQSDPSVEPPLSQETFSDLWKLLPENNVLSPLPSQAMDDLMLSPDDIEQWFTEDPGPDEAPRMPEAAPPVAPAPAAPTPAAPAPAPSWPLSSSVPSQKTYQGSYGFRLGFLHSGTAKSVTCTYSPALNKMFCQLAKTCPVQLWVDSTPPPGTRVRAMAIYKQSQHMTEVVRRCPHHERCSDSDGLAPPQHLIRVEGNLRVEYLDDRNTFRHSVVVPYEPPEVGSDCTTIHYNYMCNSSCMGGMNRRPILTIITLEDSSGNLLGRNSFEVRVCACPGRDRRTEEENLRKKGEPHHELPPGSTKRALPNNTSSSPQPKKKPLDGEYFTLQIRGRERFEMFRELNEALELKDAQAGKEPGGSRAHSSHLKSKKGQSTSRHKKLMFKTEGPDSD

A word on the AC50: it is the concentration giving half of the maximal activity seen. For the compound `CCCCCCCCn1sccc1=O`, the compound was called inactive in [1], in experiment [2], in experiment [4], in experiment [5], in experiment [6] and in experiment [7]. The call in [10], in [11], in experiment [12], in experiment [13], in experiment [14] and in experiment [15] was inactive. Besides, the call in [16] was inactive. Besides, the AC50 in experiment [2] is 20.8 µM (active); in experiment [3] it was 41.7 µM (active) and 72.5 µM (active); in experiment [4], 55.1 µM (active); in experiment [5], 15.4 µM (active); in experiment [8], 23.7 µM (active) and 46.2 µM (active); in experiment [9], 2.96 µM (active).

In the case of `CN(C)c1ccccc1`, the compound was called inactive in experiment [1], in [2], in experiment [3], in [4], in experiment [5] and in experiment [6]. Further, the compound was classed as inactive in experiment [7], in experiment [8], in [17], in [10], in experiment [11] and in experiment [12]. Besides, the outcome in experiment [13], in experiment [14], in [18], in [19], in [15] and in [16] was inactive.

For `ClC1=C(Cl)C2(Cl)C3C(Cl)C=CC3C1(Cl)C2(Cl)Cl` (centres undefined), the AC50 in [1] is 85.9 µM (active); in experiment [3], 46.1 µM (active) and 69.6 µM (active); in [5] it was 45.8 µM (active); in experiment [7] it was 75 µM (active). For the same compound, the compound was classed as inactive in experiment [1], in experiment [4], in [5], in experiment [6], in experiment [7] and in [8]. Also, the compound was called inactive in experiment [17], in experiment [10], in [11], in experiment [20], in experiment [12] and in [13]. For the same compound, the outcome in experiment [14], in [18] and in [15] was inactive.

Consider `CC(C)(O)c1cnn2c(-c3ccc(F)c(-c4c(F)cccc4C#N)c3)cnc2n1`, for which the result in experiment [1], in experiment [2], in experiment [3], in [5], in experiment [8] and in experiment [9] was inactive. Further, the call in experiment [17], in experiment [10], in [11], in experiment [20], in experiment [12] and in [13] was inactive. The compound was classed as inactive in experiment [14], in experiment [18], in experiment [19], in experiment [15] and in experiment [16].

For the compound `c1ccc2c(c1)oc1ccccc12`, the call in [1], in [2], in experiment [3], in [4], in experiment [5] and in [6] was inactive. Also, the compound was classed as inactive in experiment [7], in [8], in experiment [9], in experiment [17], in experiment [10] and in experiment [11]. For the same compound, the call in [20], in experiment [12], in experiment [13], in experiment [14], in [19] and in [15] was inactive. For the same compound, the result in experiment [16] was inactive.

As to `CS(=O)(=O)NC(=O)c1cc(Oc2ccc(C(F)(F)F)cc2Cl)ccc1[N+](=O)[O-]`, the compound was called inactive in experiment [1], in [2], in [3], in [4], in [7] and in [8]. In addition, the compound was called inactive in experiment [9], in [17], in [10], in [11], in experiment [12] and in experiment [14]. Besides, the compound was called inactive in experiment [19], in [15] and in experiment [16].

`O=C(O)C1C2CCC(O2)C1C(=O)O` (centres undefined): the result in experiment [1], in experiment [2], in experiment [4], in [5], in experiment [6] and in experiment [8] was inactive. Also, the call in experiment [9], in experiment [17], in experiment [10], in experiment [11], in experiment [20] and in [12] was inactive. Further, the compound was called inactive in experiment [14], in [19], in [15] and in experiment [16].

As to `COc1cc(C=O)cc2c1[C@H](COC(N)=O)[C@]1(OC(C)=O)ON2C[C@H]2[C@@H]1N2C(C)=O`, the compound was called inactive in [1], in [3], in experiment [5], in experiment [17], in [11] and in experiment [12]. Moreover, the compound was classed as inactive in experiment [13], in experiment [14], in experiment [19], in experiment [15] and in experiment [16]. Also, the AC50 in [2] was 0.249 µM (active); in [4], 0.56 µM (active); in experiment [6] it was 0.546 µM (active); in experiment [8], 304 nM (active); in experiment [10] it was 51.3 µM (active).
